Compounds without any hit were thinned out: in the full panel of roughly 83,000, 20% have a hit.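 Method: cells in 96-well plates; compound added at one concentration; 48 h incubation; percent growth measured; values under 10 scored active.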 Values without a mark were called inactive. Active and inactive are the calls of the source.

Holding throughout (test): NCI-60 one-dose screen, 48 h (100 = growth as untreated, 0 = no growth, -100 = all killed)
Details in all cases: 10 µM unless noted

For experiment [1], the system named is SR leukemia.
Experiment [2] relates to RPMI-8226 leukemia.
Experiment [3] relates to OVCAR-8 ovarian.
The subject of experiment [4] is OVCAR-5 ovarian.
Experiment [5] has as its system OVCAR-4 ovarian.
Experiment [6] concerns SK-OV-3 ovarian.
In experiment [7] the test system is IGROV1 ovarian.
Experiment [8] concerns OVCAR-3 ovarian.
Experiment [9] concerns HS 578T breast.
The test system of experiment [10] is NCI/ADR-RES ovarian.
For experiment [11], the system named is T-47D breast.
Experiment [12] relates to BT-549 breast.
Experiment [13] has as its system MDA-MB-435 melanoma.
The test system of experiment [14] is SW-620 colon.
Experiment [15] relates to MCF7 breast.
The test system of experiment [16] is HCT-116 colon.
Experiment [17] deals with HCC-2998 colon.
The test system of experiment [18] is KM12 colon.
Experiment [19] concerns MDA-MB-468 breast.

Consider `COc1ccc2[nH]cc(-c3nnc(N)nc3-c3c[nH]c4ncc(Br)cc34)c2c1`, for which the growth is 67.8% in [1]; 76.8% in experiment [2]; 82.5% in experiment [3]; 97.9% in [4]; 96.6% in experiment [5]; 76.2% in [6]. The growth in experiment [7] is 48.3%; in [8], 104%; in experiment [9], 70.1%; in experiment [10], 97.9%; in [11], 53.8%; in [12], 93%. Also, the growth in [13] was 102%; in experiment [14] it was 88.8%; in [15] it was 62.2%; in [16], 75.2%; in experiment [17], 110%; in experiment [18], 91.4%. For the same compound, in experiment [19], the growth is 79.9%.

In the case of `Cc1cccc(Nc2nc3ccccc3nc2/C=C/c2ccc(F)cc2)c1`, the growth in experiment [1] was 87.2%; in experiment [2] it was 91.8%; in experiment [3] it was 85.1%; in experiment [4], 101%; in experiment [5], 88.9%; in [6], 105%. The growth in experiment [7] was 75.3%; in experiment [8], 108%; in experiment [9], 83.8%; in [10], 91.1%; in [11], 78.9%; in [12], 99.2%. The growth is 96.8% in [13]; 88.2% in experiment [14]; 60.9% in experiment [15]; 81% in experiment [16]; 94.2% in experiment [17]; 96.5% in experiment [18].

As to `CCCCCCCCc1ccc(C(=O)Nc2cccc(P(=O)(O)O)c2)cc1`, the growth in [1] is 87.7%; in [2] it was 96.4%; in [3], 99.7%; in experiment [4], 116%; in experiment [5], 111%; in experiment [6], 112%. In addition, the growth is 108% in experiment [7]; 106% in experiment [8]; 102% in experiment [9]; 101% in experiment [10]; 125% in [11]; 110% in experiment [12]. For the same compound, the growth in experiment [13] is 103%; in [14], 100%; in experiment [15], 91.8%; in [16], 94.3%; in experiment [17], 114%; in [18], 103%.

With `NS(=O)(=O)c1ccc(N=Nc2c(O)n(CC(=O)Nc3ccccc3Cl)c3ccccc23)cc1`, the growth is 26.9% in experiment [1]; 29% in experiment [2]; 1.19% (active) in experiment [3]; 56.3% in experiment [4]; 53% in experiment [5]; 36.7% in experiment [6]. In addition, the growth in [7] is 18%; in [8] it was 21.3%; in experiment [9], 50.5%; in experiment [10], 30.4%; in experiment [11], 19.7%; in experiment [12] it was -4.12% (active). Besides, the growth is 34.5% in experiment [13]; 24.5% in experiment [14]; 6% (active) in experiment [15]; 8.6% (active) in experiment [16]; 28.3% in [17]; 17.1% in [18]. For the same compound, the growth in experiment [19] is 26.3%.

On to `C#CCOc1cc(N(CC)CC)ccc1C(C(=O)NC(C)(C)C)N(C(=O)C1CCc2cc(F)ccc2O1)c1cc(C)cc(C)c1` (stereo not given), for which the growth in experiment [1] is 20.4%; in experiment [2] it was 17.6%; in experiment [3], 34.1%; in experiment [4], 49.7%; in experiment [5] it was 36.8%; in [6] it was 46.7%. Moreover, the growth in experiment [7] was 61.9%; in experiment [8], 30.5%; in experiment [9] it was 53.7%; in experiment [10] it was 41.9%; in [11], 18.8%; in experiment [12] it was 43.1%. Also, the growth in experiment [13] is 47.1%; in experiment [14], 36.4%; in [15] it was 14.9%; in experiment [16], 11.4%; in experiment [17], 54.6%; in experiment [18] it was 25.9%. For the same compound, the growth in experiment [19] is 24.3%.

Take `Cc1ccccc1[C@H]1C(C(=O)c2ccc(Cl)cc2)C2(N[C@@H]1c1ccccc1)C(=O)Nc1ccccc12` (stereo not given in full): the growth in experiment [1] was -17.1% (active); in experiment [2], -24.2% (active); in [3], -67.9% (active); in [4], -46.6% (active); in experiment [5], 8.21% (active); in [6], -3.38% (active). The growth in experiment [7] is 5.88% (active); in experiment [8], -58.4% (active); in experiment [9], -28.8% (active); in [10], -68.2% (active); in [11], 4.15% (active); in [12] it was -66% (active). For the same compound, the growth in experiment [13] is -62.2% (active); in experiment [14] it was 0.765% (active); in experiment [15], -31.7% (active); in experiment [16], -84% (active); in experiment [17], -41.1% (active); in experiment [18], -30.8% (active). Besides, the growth in experiment [19] is -25.6% (active).

For the compound `C#C[C@]1(O)CC[C@H]2[C@@H]3CC=C4c5sc(-c6ccc(O)c(O)c6)nc5CC[C@]4(C)[C@H]3CC[C@@]21C`, the growth in [1] was -25.7% (active); in experiment [2], -50.4% (active); in [3], -77.3% (active); in experiment [4] it was -87% (active); in [5] it was -68.1% (active); in experiment [6], -78.2% (active). Besides, the growth is -67.4% (active) in experiment [7]; -56.3% (active) in [8]; -32.6% (active) in experiment [9]; -27.2% (active) in experiment [10]; -25.7% (active) in experiment [11]; -93.3% (active) in [12]. Further, the growth in experiment [13] was -62.3% (active); in [14], -76.6% (active); in experiment [15] it was -72.8% (active); in [16], -88.8% (active); in [17] it was -83.9% (active); in experiment [18], -76.3% (active). Also, the growth in [19] is -71.7% (active).

With `COc1c(F)ccc(C(=O)Nc2ccc3nc(NC(=O)C4CCCN(S(=O)(=O)C5CC5)C4)sc3c2)c1F` (stereo not given), the growth was 10.3% in experiment [1]; 19% in [2]; 36.4% in [3]; 77.4% in [4]; 38.5% in [5]; 43.7% in experiment [6]. Also, the growth was 69.3% in experiment [7]; 66.5% in [8]; 17.6% in experiment [9]; 33.2% in experiment [10]; -5.4% (active) in experiment [11]; -8.29% (active) in [12]. Moreover, the growth in [13] was 39.5%; in [14], 78.7%; in experiment [15], 15.2%; in experiment [16], 32.2%; in experiment [17], 59.8%; in experiment [18], 44%. Moreover, the growth in experiment [19] was 3.58% (active).

These data come from PubChem BioAssay (NCI).
